HSF1 inhib – HSF1 inhibition. NIH3T3-HGL HSE-luciferase, MG132-induced, luminescence 8 h; stronger effect = lower value. activity change, negative = inhibition, % at 7.5 µM (by protocol). 0.77% of 300,000 active;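 active = more than half of replicate wells show activity change below -50%, luminescence cut by over half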;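 also: luciferase reports HSF-1 transcriptional activity via heat shock element; 0% = median of DMSO wells and -100% = zero luminescence signal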
LGR2 inh – inhibitors of bursicon-induced Drosophila LGR2 receptor cAMP signaling | HEK293 LGR2, CRE-luciferase, bursicon-stimulated, 4 h | inhibition, % at 9.99 µM | 0.35% of 380,000 active;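 active = drop in luminescence signal, shown as inhibition above about 50% in the replicate tests, limit read from the data, passing the limit was not always enough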;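 also: agonist challenge used bursicon conditioned medium at about half maximal strength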
EBV LMP1 NFkB – Epstein-Barr LMP1 NF-kappaB reporter inhibition; LMP1-induced NF-kappaB luciferase reporter cells, luminescence; AID 504558; 0.69% of 350,000 active; inhibition, % at 12.5 µM; in the data active = inhibition above about 41%;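 also: 0% = neutral control wells and 100% = reference inhibitor control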
HSF-1 act – increases HSF-1 driven luciferase reporter signal. NIH3T3-HGL HSF-1 luciferase reporter, MG132, 8 h; 100% = twice DMSO control signal. activation, % at 9 µM. 1.7% of 300,000 active. AID 504408;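 active = mean replicate activation of at least 50% with a set share of replicates each reaching 50%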;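 also: 0% = median of the neutral control wells and 100% = twice that signal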
TWEAK-Fn14 inh – TWEAK-Fn14 signaling inhibition; TWEAK-stimulated Fn14 reporter cells, luciferase luminescence, 8 h; inhibition, % at 10 µM; 2% of 360,000 active; in the data active = inhibition above about 50%
TROY signal inh – blocks TROY-dependent signaling in reporter cells; Q293 LMP1-TROYcd NF-kB luciferase reporter, 4 h; 0.98% of 360,000 active; inhibition, % at 10 µM;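 active = compounds whose plate-normalised and pattern-corrected inhibition of the luciferase reporter signal at the single screening dose is 50% or more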
* hit, by the source's call; ? = inconclusive; · = no result given. A selection: hits, their analogues and other compounds. The true share with any hit is near 3.6%.

SMILES	HSF1 inhib	LGR2 inh	EBV LMP1 NFkB	HSF-1 act	TWEAK-Fn14 inh	TROY signal inh
Cn1cccc1CC(=O)NNC(=S)Nc1ccccc1Cl	-9	-36	58*	-6	8	-12
CN(C)CCCNC(=O)[C@H]1[C@H](CO)[C@H]2Cn3c(ccc(-c4ccccc4)c3=O)[C@@H]1N2C	·	0	·	·	·	·
C[C@H]1CN([C@@H](C)CO)S(=O)(=O)c2ccc(-c3ccc(F)cc3)cc2O[C@H]1CN(C)CC1CC1	·	3	·	·	·	·
COc1ccc(-c2csc(NC(=S)NC(=O)/C=C/c3ccc(C(C)C)cc3)n2)cc1OC	-27	10	26	-39	66*	70*
c1ccc(-c2cn3nc4c(nc3n2)CCCC4)cc1	2	68*	64*	10	-1	6
O=C(Nc1cccc(Cl)c1)Nc1cc(S(=O)(=O)N2CCCCC2)ccc1Cl	6	34	4	3	84*	56*
O=C(Nc1ccc(F)cc1)N1CCN(c2ccc3nnc(-c4ccc(F)cc4)n3n2)CC1	7	-13	-3	-1	-44	-19
COc1ccc2c(c1)[nH]c1c(N3CCN(Cc4ccc5c(c4)OCO5)CC3)ncnc12	5	·	22	5	100*	66*
Cc1ccccc1-n1nc(CSc2nc3ccccc3[nH]2)c(-c2ccccc2)c1N	23	·	1	60*	29	-3
Cc1nn(Cc2c(Cl)cccc2Cl)c(C)c1NC(=O)c1cn(-c2ccccc2)nc1-c1ccccc1	1	·	-87	-13	70*	27
CC(C)N1CCc2c(sc(NC(=O)c3ccc(C(=O)c4ccccc4)cc3)c2C(N)=O)C1	-4	13	8	-14	-18	17
O=C(C[C@@H]1C=C[C@@H](NC(=O)CN2CCOCC2)[C@@H](CO)O1)NCCc1ccncc1	·	3	·	·	·	·
CNC(=O)C[C@@H]1CC[C@H]2[C@H](COc3ccc(NC(=O)Nc4c(C)noc4C)cc3C(=O)N2C)O1	·	6	·	·	·	·
COc1ccc(C(=O)n2nc(C)cc2Nc2ccccc2)cc1	16	·	-29	52*	-34	-60
Cc1nc(NC(=O)CSc2nc(N)cc(N)n2)sc1C	18	11	-2	41	-24	-10
NC(=NCCc1ccccc1)c1cccc([N+](=O)[O-])c1	1	7	5	-4	-5	25
CC1(c2nnnn2-c2ccc3c(c2)OCCO3)CCC(=O)N1C1CCN(Cc2ccccc2)CC1 (configuration not stated)	·	8	·	·	80*	50
Cc1nc2c(=O)n(C)c(=O)n(C)c2nc1Cl	241	-23	-32	284*	50*	32
CN1C(=O)c2cc(NC(=O)c3ccc(F)c(F)c3)ccc2OC[C@H]2O[C@H](CC(=O)O)CC[C@H]21	·	17	·	·	·	·
COc1ccc2c(c1OC)C(=O)OC2Nc1ccc(S(=O)(=O)N=C(N)N)cc1 (configuration not stated)	-60*	9	6	-69	18	6
CN1C(=O)c2cc(NC(=O)c3ccccc3Cl)ccc2OC[C@@H]2O[C@H](CC(=O)NCC(F)(F)F)CC[C@@H]21	·	6	·	·	·	·
Nc1nc(-c2ccc3c(c2)NC(=O)CO3)cs1	-6	·	-2	7	-12	10
O=C(CSCc1ccc(Br)cc1)N1CCOCC1	4	·	2	0	-18	-15
Cc1ccc[n+](CC(=O)c2ccc(-c3ccccc3)cc2)c1	-8	5	-2	-12	-6	-6
CCCCNc1cc(NC(C)=O)cc2cc(OC)c(OC)cc12	59	·	0	76*	9	14
SMILES	HSF1 inhib	LGR2 inh	EBV LMP1 NFkB	HSF-1 act	TWEAK-Fn14 inh	TROY signal inh
O=C(Nc1ccccc1F)N1CC(=O)N2[C@H](CO)[C@@H](c3ccc(-c4ccccc4)cc3)[C@@H]2C1	·	11	·	·	·	·
N/C(=N\OC(=O)c1ccc(Cl)cc1)c1ccn[nH]1	-7	?	32	14	51*	39
O=[N+]([O-])c1ccc(N/N=C/c2sc(N3CCOCC3)nc2-c2ccccc2)c(S(=O)(=O)Nc2ccc(Cl)cc2)c1	-3	5	55*	-22	61*	59*
O=C(/C=C/c1ccco1)Nc1nc(-c2ccccc2)cs1	37	-18	-23	58*	12	-51
CC(C)(Sc1ccc(CCN(CCCCC2CCCCC2)C(=O)NC2CCCCC2)cc1)C(=O)O	·	5	-1	·	-37	51*
O=C(N/N=C/C(Br)=C/c1ccccc1)c1n[nH]c2c1CCC2	-20	·	-7	-35	5	26
OC[C@H]1O[C@@H](c2nc3ccc(-c4nc(-c5ccc(Br)cc5)no4)cc3[nH]2)C[C@@H]1O	·	-38	·	·	63*	46
O=C(/C=C/c1ccc([N+](=O)[O-])s1)N1CCCC1	9	8	-71	34	8	1
O=S(=O)(c1ccccc1)c1nc(NCc2ccccc2)sc1Cl	-4	6	-2	-9	16	25
O=C(NC(=S)Nc1cc([N+](=O)[O-])ccc1Cl)c1ccccc1	12	-65	-13	54*	-15	-43
Cc1ccc2c(c1)c1c(n2CC(O)CN2CCC(C)CC2)CCCC1 (configuration not stated)	7	13	4	30	9	-10
Cc1ccc(Cc2c(C)c(C#N)c3[nH]c4ccccc4n3c2=O)cc1	-5	11	7	0	61*	60*
CC(c1ccc(F)cc1)n1c(Cn2ncc3ccccc3c2=O)n[nH]c1=S (configuration not stated)	35	-11	4	66*	9	1
C[C@H](CO)N1C[C@H](C)[C@H](CN(C)Cc2ccc(Oc3ccccc3)cc2)Oc2ncc(-c3cncnc3)cc2C1=O	·	-23	·	·	·	·
O=C(Nc1ccc(NC(=O)c2cccs2)cc1)c1cccs1	23	-32	-22	43	-31	-29
CN(C)c1ccc(-n2cccc2/C=C/[N+](=O)[O-])cc1	68	·	-2	95*	60*	-31
N#C[C@H]1[C@H](c2ccc(C#Cc3ccccc3F)cc2)[C@H](CO)N1C(=O)C1CCCC1	·	104*	·	·	·	·
CCCNC(=O)N1C[C@@H]2[C@H](c3ccccc31)[C@@H](CO)N2Cc1cc(F)ccc1F	·	-6	·	·	·	·
CCCCCCC(=O)O	·	10	1	·	-1	-3
COc1ccc(-n2c(C)cc(C(=O)COc3ccc(C)nc3[N+](=O)[O-])c2C)cc1	-20	14	19	-40	50	58*
CCCC1c2ccc(C)n2CCN1C(=O)Nc1ccc(F)cc1 (configuration not stated)	-66*	·	-13	-76	-13	-15
CC[C@@H](C(=O)[C@@H](C)[C@@H](O)[C@H](C)[C@@H]1O[C@@H]([C@@H](CC)C(=O)O)CC[C@@H]1C)[C@H]1O[C@]2(C=C[C@@H](O)[C@]3(CC[C@@](C)([C@H]4CC[C@](O)(CC)[C@H](C)O4)O3)O2)[C@H](C)C[C@@H]1C	·	·	-4	·	56*	51*
